This is a sample that favours compounds with a hit; in the whole collection about 1.2% have one here.
SRC3 inh – inhibits human SRC3 coactivator | HEK293 GAL4-SRC3 luciferase reporter, luminescence | 360,000 tested, 0.17% active | Q9Y6Q9 | inhibition, % at 3.6 µM;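 active means inhibition above a per-campaign cutoff, the mean of all compounds plus 3 SD, cut at about 60% in these data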;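 further: higher means less SRC3-driven luciferase light from the GAL4 reporter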
Efflux pump mplx – inhibitors of Candida antifungal efflux pumps expressed in yeast. AID 485275. inhibition, % at 10 µM. 330,000 tested, 0.44% active. S. cerevisiae Candida pump triplex, Nile Red efflux;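 active means plate passing quality check with inhibition over a set limit, or well fluorescence over plate mean plus 4 SD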;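 further: Nile Red retained in pooled yeast measured as flow cytometry median fluorescence; higher means more Nile Red kept so more efflux inhibition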
NCOA1 inh – human NCOA1 inhibition; HEK293 GAL4-SRC1 luciferase reporter, luminescence; Q15788; inhibition, % at 3.6 µM; 360,000 tested, 0.12% active;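 active means inhibition above the campaign mean plus 3 SD, with each screening campaign given its own cutoff, cut at about 60% in these data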
NR5A2 inv ag – suppresses constitutive activity of human LRH-1; O00482; HEK293T StAR-luciferase reporter, LRH-1 transfected, 24 h; inhibition, % at 3.6 µM; 360,000 tested, 0.13% active; AID 602396;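 active means inhibition above the mean inhibition of all tested compounds plus 3 SD, cut at about 73% in these data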
Target sequence (O00482 whole entry, looked up): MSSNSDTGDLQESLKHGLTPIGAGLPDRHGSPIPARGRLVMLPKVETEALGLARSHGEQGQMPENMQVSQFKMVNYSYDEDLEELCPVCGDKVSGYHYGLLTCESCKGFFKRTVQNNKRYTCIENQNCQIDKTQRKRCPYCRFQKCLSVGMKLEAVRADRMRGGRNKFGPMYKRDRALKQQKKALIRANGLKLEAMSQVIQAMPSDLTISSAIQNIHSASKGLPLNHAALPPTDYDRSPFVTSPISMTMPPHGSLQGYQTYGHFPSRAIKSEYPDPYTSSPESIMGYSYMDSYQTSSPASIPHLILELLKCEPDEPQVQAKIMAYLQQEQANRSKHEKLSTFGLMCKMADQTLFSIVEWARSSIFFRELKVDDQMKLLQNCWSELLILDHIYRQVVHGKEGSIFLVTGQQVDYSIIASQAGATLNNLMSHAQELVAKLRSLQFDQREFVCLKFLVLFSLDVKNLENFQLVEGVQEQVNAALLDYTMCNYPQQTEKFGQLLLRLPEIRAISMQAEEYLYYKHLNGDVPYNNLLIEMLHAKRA
NR2F2 inh – inhibitors of human COUP-TFII (NR2F2). 370,000 tested, 0.7% active. HEK293T NGFI-A luciferase reporter, luminescence. P24468. inhibition, % at 8.6 µM;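 active means inhibition above a per-plate cutoff, mean inhibition of test wells between control levels plus 3 SD, cut at about 38% in these data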;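 further: cells cotransfected with COUP-TFII expression vector driving the NGFI-A reporter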
SRC2 inh – inhibits human steroid receptor coactivator 2; AID 651957; inhibition, % at 9 µM; 370,000 tested, 0.17% active; HEK293 GAL4-SRC2 luciferase reporter, luminescence; Q15596;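 active means inhibition above the mean inhibition of all tested compounds plus 3 SD, set per campaign, cut at about 52% in these data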
Gal4-VP16 ctr – VP16 inhibition counter-screen for COUP-TFII; 2,500 tested, 25% active; HEK293 Gal4-VP16 luciferase reporter, luminescence; shares compounds with NR2F2 inh; inhibition, % at 8.5 µM; in the data active means inhibition above about 13%
COUP-TFII conf – confirmation of human COUP-TFII (NR2F2) inhibitors | shares compounds with NR2F2 inh | HEK293 NGFI-A luciferase reporter, luminescence | inhibition, % at 8.5 µM | 2,500 tested, 45% active;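 active means mean inhibition over three repeats above a set limit taken from the earlier primary screen, cut at about 38% in these data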
Numbers stand for hits; . = inactive; / = not tested or not shown; + = active, no number; ! = not active in a repeat.

SMILES	SRC3 inh	Efflux pump mplx	NCOA1 inh	NR5A2 inv ag	NR2F2 inh	SRC2 inh	Gal4-VP16 ctr	COUP-TFII conf
Cc1nc2nc(-c3ccc(F)cc3)cn2nc1C	.	.	.	.	.	.	/	/
COc1ccc(CC(=O)NC(=S)Nc2cccc(C)c2)cc1	.	.	.	.	.	.	/	/
COCC1CCCN(C(=O)c2cc(COc3ccc4ncccc4c3)on2)C1 (centres undefined)	.	.	.	.	67	.	.	60
CCOC(=O)COc1ccc(S(=O)(=O)NCc2ccncc2)cc1	.	.	.	.	48.8	.	.	.
Cc1cnc(C(=O)OCC(=O)Nc2ccc(C)c(S(=O)(=O)N3CCCCCC3)c2)cn1	.	.	.	.	.	.	/	/
C=CCOC(=O)N1CCC(NS(=O)(=O)c2ccc3c(c2)CCN3C(C)=O)CC1	/	/	/	/	.	.	/	/
CCOC(=O)c1nc2cc3n(c(C)c-2c1C)C(C)C(C)=C3C (centres undefined)	.	.	.	.	.	.	/	/
O=C(c1cc(COc2ccc3ncccc3c2)on1)N1CCC[C@H]1CO	.	.	.	.	38	.	.	.
Cc1ccc(NC(=O)COC(=O)CCC(=O)c2cccs2)cc1C	.	.	.	.	.	.	/	/
CCN1/C(=C/C=C/c2oc3ccc(-c4ccccc4)cc3[n+]2CC)Oc2ccc(-c3ccccc3)cc21	.	+	.	.	84	.	40	94
CCOc1ccc(NC(=O)c2ccc(OCC3CCCO3)cc2)cc1S(=O)(=O)N(CC)CC (centres undefined)	.	.	.	.	.	.	/	/
COc1ccc(-c2cn(-c3ccccc3)c3[n+]2CCS3)cc1	.	.	.	.	50.5	.	.	.
Cn1c(=O)c2[nH]c(CCCCCCCCc3nc4ccccc4[nH]3)nc2n(C)c1=O	.	/	.	.	69	.	.	58
O=C(N/N=C/c1cc(Br)ccc1O)C(=O)Nc1ccccc1OC(F)(F)C(F)F	.	.	.	.	.	.	/	/
CCOc1ccc(-c2noc(CCC(=O)O)n2)cc1	.	.	.	.	81.8	73.1	66.2	57.0
CCN(CC)c1nc(-c2ccccn2)nc(-c2ccccc2)c1C#N	.	.	.	.	41.2	.	.	.
O=C(c1cc(COc2c(F)cccc2F)on1)N1CCC(c2ccncc2)CC1	.	.	.	.	60	.	.	47
COc1ccc(Cn2c(=O)[nH]c3cc(C(=O)NCCCN4CCCC4=O)ccc3c2=O)cc1	.	.	.	.	.	.	/	/
COC(=O)N1CCCc2cc(C)ccc21	.	.	.	.	.	.	/	/
c1ccc(CCNc2nc(-c3ccccn3)nc3ccccc23)cc1	.	.	.	.	50.2	.	.	.
CC(C)(C)c1ccc(-c2noc(CCC(=O)NCc3ccco3)n2)cc1	.	.	.	.	38	63	25	57
Cc1cc(C)cc(C(=O)NC(=S)Nc2ccc(-c3cc4ccccc4oc3=O)cc2)c1	.	.	.	.	39.5	.	17.8	.
COc1ccc(OC)c(CCNC(=O)Cn2nc(C)c3c(C)n(-c4ccc(C)cc4)nc3c2=O)c1	.	.	.	.	67.2	.	.	73.0
Cc1ccccc1CN1CCN(S(=O)(=O)c2ccc(F)cc2)CC1	.	.	.	.	.	.	/	/
Cc1ccc(NC(=O)C2CCN(S(=O)(=O)c3ccc4[nH]c(=O)ccc4c3)CC2)c(C)c1	.	.	.	.	.	.	/	/
SMILES	SRC3 inh	Efflux pump mplx	NCOA1 inh	NR5A2 inv ag	NR2F2 inh	SRC2 inh	Gal4-VP16 ctr	COUP-TFII conf
Cc1cc(S(=O)(=O)N2CCOCC2)ccc1OCC(=O)NCc1ccccn1	.	.	.	.	.	.	/	/
O=C(Nc1ccncc1)c1cccc(S(=O)(=O)N2CCc3ccccc32)c1	.	.	.	.	61	.	.	45
Cn1c(=O)c2c(nc(CN3CCN(C(c4ccccc4)c4ccccc4)CC3)n2CC(N)=O)n(C)c1=O	.	.	.	.	.	.	/	/
CCCCCc1ccc(OCCCC[n+]2cccc(C)c2)c(CCCCC)c1	.	.	.	.	57.4	.	.	.
C[n+]1c2n(c3ccccc31)N=C(c1ccc(Br)cc1)CS2	.	.	.	.	48	.	20	51
CCc1nnc2n1N=C(c1ccc(Br)cc1)CS2	.	.	.	.	.	.	/	/
C[n+]1c2n(c3ccccc31)N=C(c1ccccc1)CS2	.	.	.	.	40	.	.	47!
Cn1nc(C(C)(C)C)cc1C(=O)N1CCCCC1c1cc(C(=O)Nc2ccccc2Cl)no1 (centres undefined)	.	/	.	.	47.7	.	.	.
COc1cc2c(cc1OC)C(c1c(Cl)cccc1Cl)=NCC2	.	/	.	.	72.3	.	.	57.7
O=S(=O)(c1ccc(CN2CCOCCOCCN(Cc3ccc(S(=O)(=O)C(F)(F)F)cc3)CCOCC2)cc1)C(F)(F)F	/	/	/	/	62	/	.	.
Cc1cc(C)cc(N/C(N)=N/c2nc(C)cc(C)n2)c1	.	.	.	.	.	.	/	/
CSc1ccc(CN(C)CC(=O)Nc2ccc(NC(C)=O)cc2)cc1	.	.	.	.	.	.	/	/
CC1(C)CC(N2CCCC2)=CC(=[N+]2CCCCC2)C1	.	.	.	.	56	.	.	45
N#Cc1cc(Cl)c(N2CCOCC2)cc1C#N	.	.	.	.	.	.	/	/
COc1ccc(C(=O)Nc2ccc([N+](=O)[O-])cn2)c(OC)c1	.	.	.	.	.	.	/	/
Cc1ccc(-c2csc(=Nc3cccnc3)n2CCCn2ccnc2)cc1C	.	.	63	.	55	62	18	45
CC1Cc2cc(-c3csc(NC(=O)Cc4ccccc4)n3)ccc2N1S(C)(=O)=O (centres undefined)	.	.	.	.	75	.	.	49
C[n+]1c2n(c3ccccc31)N=C(c1ccc(-c3ccccc3)cc1)CS2	63	.	.	.	70	.	.	65
Cc1cccc(NC(=O)CCC2CCN(C(=O)c3ccc(C)s3)CC2)c1	.	.	.	.	.	.	/	/
CN(C)CCCNC(=O)c1ccc(/C=N/O)nc1	.	/	.	.	.	.	/	/
CCCCCCOc1ccc(C(CC(=O)O)C(N)=O)cc1 (centres undefined)	.	.	.	.	.	.	/	/
CS(=O)(=O)N(CC(=O)N1CCN(c2cccc(Cl)c2)CC1)C1CCCCC1	.	.	.	.	.	.	/	/
CCCCCc1ccc(OCCCC[n+]2ccccc2)c(CCCCC)c1	.	.	.	.	/	/	/	/
CN1CCC2(CC1)N=C(c1ccc(F)cc1)C(=S)N2C(=O)c1ccc(C(C)(C)C)cc1	.	.	.	.	.	.	/	/
CC(C)(C)OC(=O)N(CCc1ccccc1)Cc1cccc(OCc2cccc(NC(=O)/C=C/c3ccccc3)c2)c1	.	/	.	.	.	.	/	/
